Source: PubChem BioAssay (NCATS)
“And” between values parts separate entries of the source, which are not always exact repeats. Equal values may be shown once. Records with an inconclusive call do not appear. Some structures have more than one record in an assay (separate samples or runs), and their calls can disagree. The source made the active and inactive calls. Unless noted, calls follow the shape of the dose curve; as a rule, active = well fitted curve in the direction sought with a large enough effect; inconclusive = small, poorly fitted or top-dose-only effect, or another doubt; inactive = no such curve, though single readings can be large; an effect the other way counts as inactive or inconclusive.

How the values were obtained:
[1] = molecular target: Cytochrome P450 1A2 (Homo sapiens) (UniProt P05177); experiment: p450-cyp1a2 (AID 410; calls by dose curve; also: potency is read from the fitted curve at half-maximal effect;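 as to activity change, negative = inhibition: -100% = full effect of reference inhibitor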)
Sequence of Cytochrome P450 1A2 (Homo sapiens) (P05177 whole entry, looked up): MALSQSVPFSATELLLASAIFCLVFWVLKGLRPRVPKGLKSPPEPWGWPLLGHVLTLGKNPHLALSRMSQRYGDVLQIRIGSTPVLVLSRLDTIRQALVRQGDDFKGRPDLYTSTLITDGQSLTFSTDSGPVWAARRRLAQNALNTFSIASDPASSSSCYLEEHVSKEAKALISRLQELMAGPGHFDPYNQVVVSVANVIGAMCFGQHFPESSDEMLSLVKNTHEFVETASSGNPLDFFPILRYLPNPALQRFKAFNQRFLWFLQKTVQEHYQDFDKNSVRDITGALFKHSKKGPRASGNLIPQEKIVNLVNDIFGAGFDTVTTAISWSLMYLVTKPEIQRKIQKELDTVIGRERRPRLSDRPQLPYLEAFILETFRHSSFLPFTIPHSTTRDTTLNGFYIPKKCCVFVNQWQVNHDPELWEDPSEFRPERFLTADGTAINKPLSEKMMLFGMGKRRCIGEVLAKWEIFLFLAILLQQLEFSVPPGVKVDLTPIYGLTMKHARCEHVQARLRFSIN
Summary of the method: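 Inhibition was calculated relative to 57 uM furafylline (full inhibition). The reaction used human CYP1A2 at 20nM with Luciferin-ME at its Km, 100uM, driven by an NADPH-regenerating system for 60 min at room temperature.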

[2] = NFAT Signaling Pathway (AID 444; active = well fitted curve in either direction with a large enough effect, not every such curve was filed as active;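 also: carbachol stimulus at about its EC50 of 1 µM final; % is scaled to controls: 0 for no effect and ±100 for the full control effect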); settings: Jurkat NFAT-bla M1, carbachol, beta-lactamase ratio, 5 h; at 7.69 µM (top of the series) unless noted
Summary of the method: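 Read-out: CCF4 FRET ratio (460 nm/530 nm) after 1 h RT dye loading, used for %activity and AC50 from titration series. Cells: Jurkat NFAT-β-lactamase/M1 line, treated with compound plus 1 uM carbachol for 5 h, 37 °C.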

[3] = Stat Signaling Pathway (AID 446; active = well fitted curve in either direction with a large enough effect, not every such curve was filed as active;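 also: ME-180 cervical cancer cells given 40 pM IL-6 alongside compound; SIE-controlled beta-lactamase reporter measured as 460/530 nm FRET emission ratio; % is scaled to controls: 0 for no effect and ±100 for the full control effect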); settings: ME-180 SIE beta-lactamase reporter, IL-6 stimulated, 5 h
Summary of the method: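 Screening format detects activators and inhibitors alike: ME-180 SIE-bla cells stimulated at 40 pM IL-6 for 5 hrs with compound, then dual-emission beta-lactamase read at 405 nm excitation.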

[4] = molecular target: Glucocorticoid receptor (Homo sapiens) (UniProt P04150); experiment: GR-GFP Redistribution (AID 450;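 active = compounds whose dose series gives a full or clear partial fitted curve of increased nuclear translocation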; also: potency is read from the fitted curve at half-maximal effect); settings: U2OS GR-GFP nuclear translocation, laser cytometry, 2 h
Sequence of Glucocorticoid receptor (Homo sapiens) (P04150 whole entry, looked up, the tested form may be a part): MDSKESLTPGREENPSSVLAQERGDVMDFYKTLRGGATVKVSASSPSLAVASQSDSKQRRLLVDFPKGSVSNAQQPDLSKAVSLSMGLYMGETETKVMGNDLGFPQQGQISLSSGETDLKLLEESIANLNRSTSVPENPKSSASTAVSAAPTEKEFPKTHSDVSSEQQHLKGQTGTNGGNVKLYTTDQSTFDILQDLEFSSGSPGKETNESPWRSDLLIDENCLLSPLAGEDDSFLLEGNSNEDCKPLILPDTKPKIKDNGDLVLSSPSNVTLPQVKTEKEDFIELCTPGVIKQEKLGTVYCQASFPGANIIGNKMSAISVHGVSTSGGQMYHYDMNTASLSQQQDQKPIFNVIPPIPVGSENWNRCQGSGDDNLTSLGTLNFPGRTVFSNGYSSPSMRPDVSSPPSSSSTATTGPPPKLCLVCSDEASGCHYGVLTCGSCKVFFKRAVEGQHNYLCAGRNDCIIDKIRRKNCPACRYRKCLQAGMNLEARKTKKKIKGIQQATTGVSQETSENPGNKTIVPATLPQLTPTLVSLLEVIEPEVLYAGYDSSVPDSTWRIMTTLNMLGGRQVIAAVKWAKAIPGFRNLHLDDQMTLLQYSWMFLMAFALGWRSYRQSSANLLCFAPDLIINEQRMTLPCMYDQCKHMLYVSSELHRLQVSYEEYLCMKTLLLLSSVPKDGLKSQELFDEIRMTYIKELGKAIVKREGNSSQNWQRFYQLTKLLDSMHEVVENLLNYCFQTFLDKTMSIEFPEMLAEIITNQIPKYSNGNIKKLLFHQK

[5] = molecular target: Glucocorticoid receptor (Homo sapiens) (UniProt P04150); experiment: GR-EFC Redistribution (AID 451; calls by dose curve; also: potency is read from the fitted curve at half-maximal effect); settings: CHO-K1 GR-EFC translocation, beta-gal luminescence, 2 h
Summary of the method: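 Translocation of GR-ED fusion to nuclear EA restores b-gal, read by luminescence after 1 h room-temperature detection. Engineered CHO-K1 biosensor cells, 1,000/well, exposed 2 h at 37 C to titrations up to 46 uM final.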

[6] = molecular target: Mitogen-activated protein kinase 10 (Mus musculus) (UniProt Q61831); experiment: JNK3 AlphaScreen Assay (AID 530; active = well fitted curve in either direction with a large enough effect, not every such curve was filed as active;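 also: kinase came from lysate of stimulated human HepG2 cells; signal reports phosphorylation of biotinylated GST-cJun 1-79 at Ser73 with 10 µM ATP; % is scaled to controls: 0 for no effect and ±100 for the full control effect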)
Summary of the method: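 Room-temperature AlphaScreen kinase assay; pre-activated HepG2 lysate as JNK3 source, biotin-GST-cJun(1-79) substrate, 10 uM ATP, compound 15 min preincubation.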

[7] = molecular target: 3',5'-cyclic-AMP phosphodiesterase 4B (Homo sapiens) (UniProt Q07343); experiment: qHTS Assay for Inhibitors of PDE-IV (AID 607; active = well fitted activation curve with a large enough effect in the main read-out, with a control signal flat, not every such curve was filed as active; also: % of control where 0% means no effect)
Sequence of 3',5'-cyclic-AMP phosphodiesterase 4B (Homo sapiens) (Q07343 whole entry, looked up): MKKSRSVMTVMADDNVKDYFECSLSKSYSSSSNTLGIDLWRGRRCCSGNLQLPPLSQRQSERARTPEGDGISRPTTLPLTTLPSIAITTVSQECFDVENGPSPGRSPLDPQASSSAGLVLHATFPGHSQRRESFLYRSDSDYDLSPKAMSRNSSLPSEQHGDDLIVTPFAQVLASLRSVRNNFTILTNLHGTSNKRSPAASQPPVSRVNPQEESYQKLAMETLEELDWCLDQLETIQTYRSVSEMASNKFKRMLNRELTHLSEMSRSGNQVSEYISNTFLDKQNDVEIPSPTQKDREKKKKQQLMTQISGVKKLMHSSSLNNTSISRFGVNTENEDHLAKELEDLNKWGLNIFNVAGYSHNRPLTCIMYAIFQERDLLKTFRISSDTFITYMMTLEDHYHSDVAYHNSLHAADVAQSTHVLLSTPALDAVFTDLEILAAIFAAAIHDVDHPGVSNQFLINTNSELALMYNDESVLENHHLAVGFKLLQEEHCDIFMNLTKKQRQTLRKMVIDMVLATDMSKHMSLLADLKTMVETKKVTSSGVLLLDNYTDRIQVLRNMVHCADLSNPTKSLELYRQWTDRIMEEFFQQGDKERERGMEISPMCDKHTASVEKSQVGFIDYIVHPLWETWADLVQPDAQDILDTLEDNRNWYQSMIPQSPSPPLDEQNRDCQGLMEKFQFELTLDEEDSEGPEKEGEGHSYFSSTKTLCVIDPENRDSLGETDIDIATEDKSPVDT
Summary of the method: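 The readout is membrane depolarisation from a cAMP-sensing CNG channel, detected with a potential dye at ex 535/em 590. Cells were HEK293-derived (endogenous PDE-IV) at 1000 cells/well, titrated up to 22.9 uM final.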

[8] = molecular target: alpha-glucosidase (Oryza sativa, rice) (UniProt Q653V4); experiment: Counterscreen for Glucocerebrosidase Inhibitors: qHTS Assay for Rice alpha-Glucosidase at pH 5.0 (AID 997);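 also: 0% = full activity with enzyme and -100% = basal without enzyme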
Summary of the method: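 Rice alpha-glucosidase (4 nM final) with 400 uM 4-methylumbelliferyl-alpha-D-glucopyranoside in citrate buffer pH 5.0, 20 min at room temperature, stopped at pH 10; fluorescence 365/440 nm, compounds 0.7 nM–77 uM, AC50 from Hill fits.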

[9] = qHTS Assay for Lipid Storage Modulators (AID 1519; calls by dose curve); settings: Drosophila S3 cells, BODIPY lipid droplet/cell ratio, laser cytometry, cells loaded with oleic acid
Summary of the method: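 Cells seeded at 5,000 per well were treated with compounds over a concentration series and loaded with oleic acid (400 uM, as added). Lipid droplet fluorescence (488 nm excitation, 500-530 nm channel) was read by laser-scanning cytometry and normalized to 20 uM Triacsin C.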

[10] = molecular target: Ubiquitin carboxyl-terminal hydrolase 1 (Homo sapiens) (UniProt O94782); experiment: Inhibitors of USP1/UAF1: Pilot qHTS (AID 504865);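 also: rhodamine fluorescence freed from ubiquitin-rhodamine substrate followed over time; top concentration of the series differs between compounds; % is scaled to controls: 0 for no effect and ±100 for the full control effect; nearly all actives have a fitted effect of over 35% in size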
Sequence of Ubiquitin carboxyl-terminal hydrolase 1 (Homo sapiens) (O94782 whole entry, looked up): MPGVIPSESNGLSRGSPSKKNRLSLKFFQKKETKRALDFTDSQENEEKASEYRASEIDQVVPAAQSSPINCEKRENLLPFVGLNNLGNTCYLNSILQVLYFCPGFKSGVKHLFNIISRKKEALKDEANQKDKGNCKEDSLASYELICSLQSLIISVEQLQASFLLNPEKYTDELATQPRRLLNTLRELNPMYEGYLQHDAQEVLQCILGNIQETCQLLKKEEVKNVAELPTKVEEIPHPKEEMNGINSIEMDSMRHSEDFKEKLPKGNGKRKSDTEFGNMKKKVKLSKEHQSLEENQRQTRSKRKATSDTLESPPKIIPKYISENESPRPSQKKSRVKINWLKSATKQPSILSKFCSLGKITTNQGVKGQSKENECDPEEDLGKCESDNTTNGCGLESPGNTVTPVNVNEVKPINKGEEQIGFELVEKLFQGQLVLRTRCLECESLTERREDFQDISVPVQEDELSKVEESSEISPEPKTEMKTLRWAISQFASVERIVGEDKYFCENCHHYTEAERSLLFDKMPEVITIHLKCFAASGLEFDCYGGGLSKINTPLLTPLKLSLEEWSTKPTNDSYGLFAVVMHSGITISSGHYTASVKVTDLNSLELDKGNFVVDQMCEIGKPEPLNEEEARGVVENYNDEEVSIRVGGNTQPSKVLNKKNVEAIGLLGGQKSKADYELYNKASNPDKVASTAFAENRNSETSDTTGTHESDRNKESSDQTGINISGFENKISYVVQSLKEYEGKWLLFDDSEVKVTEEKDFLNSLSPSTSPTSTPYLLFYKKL
Summary of the method: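 Deubiquitinase activity followed as kinetic rhodamine fluorescence release from 150 nM Ub-Rho. 1 nM USP1/UAF1 with compound, after 15 min room-temperature preincubation, in HEPES pH 7.8 buffer containing TCEP, EDTA, BSA and Tween-20.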

[11] = AP1 Signaling Pathway (AID 357; active = well fitted curve in either direction with a large enough effect, not every such curve was filed as active; also: % is scaled to controls: 0 for no effect and ±100 for the full control effect); settings: ME-180 (cervical carcinoma) AP-1-bla reporter, EGF-induced, beta-lactamase ratio, 5 h; at 7.69 µM (top of the series) unless noted
Summary of the method: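 AP-1-bla ME-180 cells with beta-lactamase reporter under AP-1 response element, stimulated with EC50 EGF; compounds titrated, 5 hours at 37 degrees Celsius. CCF4 read at 460/530 nm ratio; positive and negative modulators judged by AC50.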

[12] = molecular target: ATP-dependent 6-phosphofructokinase (Trypanosoma brucei brucei) (UniProt O15648); experiment: qHTS Assay to Find Inhibitors of T. brucei phosphofructokinase: hit validation (AID 492961)
Sequence of ATP-dependent 6-phosphofructokinase (Trypanosoma brucei brucei) (O15648 whole entry, looked up): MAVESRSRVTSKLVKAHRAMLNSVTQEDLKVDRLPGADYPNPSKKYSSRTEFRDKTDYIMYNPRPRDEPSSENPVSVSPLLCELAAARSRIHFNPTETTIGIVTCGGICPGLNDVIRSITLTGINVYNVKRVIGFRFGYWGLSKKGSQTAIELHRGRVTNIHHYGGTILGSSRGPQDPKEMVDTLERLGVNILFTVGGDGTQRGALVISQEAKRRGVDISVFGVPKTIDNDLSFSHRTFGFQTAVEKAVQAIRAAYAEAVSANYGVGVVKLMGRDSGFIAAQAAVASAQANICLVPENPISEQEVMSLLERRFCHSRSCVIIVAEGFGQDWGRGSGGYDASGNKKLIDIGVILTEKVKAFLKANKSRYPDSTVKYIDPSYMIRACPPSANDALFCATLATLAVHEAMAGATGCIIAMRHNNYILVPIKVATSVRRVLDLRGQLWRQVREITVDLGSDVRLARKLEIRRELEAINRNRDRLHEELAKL
Summary of the method: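 In this biochemical qHTS validation, titrated compounds were tested against 1.25 nM PFK with 0.1 mM ATP and 0.5 mM F6P. Percent activity came from controls lacking or containing enzyme.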

[13] = molecular target: Luciferin 4-monooxygenase (Photinus pyralis) (UniProt P08659); experiment: Biochemical firefly luciferase enzyme assay for NPC (AID 624030);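 also: purified P. pyralis luciferase at 10 nM with luciferin and ATP substrate; 0% = DMSO and -100% = full luciferase inhibition by PTC124 control; nearly all actives have a fitted effect of over 70% in size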
Sequence of Luciferin 4-monooxygenase (Photinus pyralis) (P08659 whole entry, looked up): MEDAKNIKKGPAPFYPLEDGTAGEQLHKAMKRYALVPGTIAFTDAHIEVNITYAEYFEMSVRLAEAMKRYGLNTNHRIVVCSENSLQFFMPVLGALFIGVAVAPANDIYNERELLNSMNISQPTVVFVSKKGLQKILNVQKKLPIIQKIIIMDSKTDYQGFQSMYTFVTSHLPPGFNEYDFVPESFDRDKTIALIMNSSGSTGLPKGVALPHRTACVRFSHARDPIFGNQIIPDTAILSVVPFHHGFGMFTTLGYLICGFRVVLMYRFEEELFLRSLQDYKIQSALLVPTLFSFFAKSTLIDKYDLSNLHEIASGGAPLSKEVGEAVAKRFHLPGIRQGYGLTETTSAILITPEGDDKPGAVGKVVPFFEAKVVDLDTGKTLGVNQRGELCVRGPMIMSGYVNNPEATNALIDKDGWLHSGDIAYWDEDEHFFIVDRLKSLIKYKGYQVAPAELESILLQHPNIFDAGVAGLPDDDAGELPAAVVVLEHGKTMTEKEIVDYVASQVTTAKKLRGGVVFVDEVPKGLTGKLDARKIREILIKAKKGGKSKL
Summary of the method: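 Direct inhibition of firefly luciferase enzyme (10 nM final, 50 mM Tris Acetate) assessed by luminescence within 5 minutes. Percent activity scaled between DMSO and PTC124 positive control, with concentration-effect curves classified by fit quality and response.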

[14] = qHTS profiling for inhibitors of Plasmodium falciparum proliferation (AID 504749);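 also: 0% = DMSO vehicle and full inhibition = artemisinin control; nearly all actives have a fitted effect of over 60% in size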; settings: P. falciparum in erythrocytes, SYBR Green DNA, 72 h, at 12.8 µM (top of the series)
Summary of the method: (§1)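 Three-day growth assay of blood-stage parasites in erythrocytes (0.3% parasitemia, 2.5% hematocrit) at 37 C, 5% CO2, quantified by SYBR Green DNA staining after overnight detergent lysis.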

AS120 = experiment: as above; settings: P. falciparum in erythrocytes, SYBR Green DNA, 72 h; series mostly up to 28.7 µM
Summary of the method: as §1

CP238 = experiment: as above; settings: P. falciparum in erythrocytes, SYBR Green DNA, 72 h; series mostly up to 12.8 µM
Summary of the method: as §1

CP250 = experiment: as above; settings: P. falciparum in erythrocytes, SYBR Green DNA, 72 h; series mostly up to 12.8 µM
Summary of the method: as §1

CP262 = experiment: as above; settings: P. falciparum in erythrocytes, SYBR Green DNA, 72 h; series mostly up to 12.8 µM
Summary of the method: as §1

CP265 = experiment: as above; settings: P. falciparum in erythrocytes, SYBR Green DNA, 72 h; series mostly up to 12.8 µM
Summary of the method: as §1

FAB9 = experiment: as above; settings: P. falciparum in erythrocytes, SYBR Green DNA, 72 h; series mostly up to 12.8 µM
Summary of the method: as §1

[15] = measured here: cell count channel max response
[16] = measured here: lipid channel max response
[17] = at 7.69 µM (top of the series) unless noted

CC(C)COC[C@H](CN(Cc1ccccc1)c1ccccc1)N1CCCC1
-26.5%: max response [9, 16]
inactive: activity change, negative = inhibition [2] -5.29% [at 38 µM] | activity, negative = inhibition ([3]; at 17.2 µM (top of the series)) -1.52% | activity, negative = inhibition ([3]; at 38 µM (top of the series)) -10.2% | Potency [4] > 46 µM and > 20.6 µM | Potency [5] > 46 µM and > 20.6 µM | Potency [6] | Potency [7] | outcome [8] | activity change, negative = inhibition ([9]; at 25.7 µM (top of the series)) -12.4% | Potency [10]
-16.9%: max response [9, 15]
inactive and 12.6 µM (active): Potency [1]

CC(=O)N(CC(O)CN(C(C)=O)c1c(I)c(C(=O)NC[C@@H](O)CO)c(I)c(C(=O)NC[C@@H](O)CO)c1I)c1c(I)c(C(=O)NC[C@@H](O)CO)c(I)c(C(=O)NC[C@@H](O)CO)c1I
-17.3%: max response [9, 15]
-18.3%: max response [9, 16]
inactive: activity change, negative = inhibition [11] 2.7% [at 17.2 µM] | Potency [1] | activity change, negative = inhibition [2] -2.76% [at 17.2 µM] | activity, negative = inhibition [3, 17] 4.45% [at 17.2 µM] | Potency [4] > 20.6 µM | Potency [5] > 20.6 µM | Potency [6] | Potency [7] | activity change, negative = inhibition ([9]; at 25.7 µM (top of the series)) 0.967% | outcome [12] | Potency [10] | outcome [13] | activity, negative = inhibition ([14]; parasite line A) 5.56% | activity, negative = inhibition ([14]; parasite line B) 6.47% | Potency (AS120) | Potency (CP238) | Potency (CP250) | Potency (CP262) | Potency (CP265) | Potency (FAB9)

CCN1C(=O)N[C@@H](c2ccccc2)C1=O
-9.51%: max response [9, 16]
-10.1%: max response [9, 15]
inactive: activity change, negative = inhibition [11] -1.74% [at 17.2 µM] | Potency [1] | activity change, negative = inhibition [2] 1.96% [at 17.2 µM] | activity, negative = inhibition [3, 17] -21.2% [at 17.2 µM] | Potency [4] > 20.6 µM | Potency [5] > 20.6 µM | Potency [6] | Potency [7] | activity change, negative = inhibition ([9]; at 25.7 µM (top of the series)) -2.13% | outcome [12] | Potency [10] | outcome [13] | activity, negative = inhibition ([14]; parasite line A) -3.65% | activity, negative = inhibition ([14]; parasite line B) 13.5% | Potency (AS120) | Potency (CP238) | Potency (CP250) | Potency (CP262) | Potency (CP265) | Potency (FAB9)

N=c1ccn2c(n1)OC1C(O)C(CO)OC12 (stereo not drawn)
0.631% and 1.94%: max response [9, 15]
7.88% and 22.5%: max response [9, 16]
inactive: activity change, negative = inhibition ([9]; at 57.5 µM (top of the series)) 3.87% and 5.45% | Potency [10]

Cn1c(=O)c2c(ncn2C[C@@H](O)CO)n(C)c1=O
-0.706%: max response [9, 16]
inactive: activity change, negative = inhibition [11] 9.72% [at 17.2 µM] | Potency [1] | activity change, negative = inhibition [2] -4.3% [at 17.2 µM] | activity, negative = inhibition [3, 17] 11.3% [at 17.2 µM] | Potency [4] > 20.6 µM | Potency [5] > 20.6 µM | Potency [6] | Potency [7] | activity change, negative = inhibition ([9]; at 25.7 µM (top of the series)) 0.654% | outcome [12] | Potency [10] | outcome [13] | activity, negative = inhibition ([14]; parasite line A) 0.439% | activity, negative = inhibition ([14]; parasite line B) -2.95% | Potency (AS120) | Potency (CP238) | Potency (CP250) | Potency (CP262) | Potency (CP265) | Potency (FAB9)
-0.539%: max response [9, 15]
